Consider 60 compounds from PubChem BioAssay AID777 (Sanford-Burnham Center for Chemical Genomics, 2007).

The inhibition is the drop in the measured response relative to a control, in per cent.

The campaign covered roughly 96,000 compounds. About 19,000 (20%) were called active. A selection follows. Unmarked numbers belong to inactive results.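 Rule for the calls: active = blocking of liver enzyme CYP2C9 beyond about 50% at 5 µM (limit read from the data); inactive = the rest.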

For the test, the target named is Cytochrome P450 2C9 (Homo sapiens) (UniProt P11712). Briefly: blockers of cytochrome P450 2C9 activity – biochemical, luminescence, ADME assay, primary screen (AID 777). The conditions noted are these: CYP2C9 Supersomes, luciferin-H conversion, at 5 µM, stronger effect = higher value.
Cytochrome P450 2C9 (Homo sapiens), sequence (P11712 whole entry, looked up): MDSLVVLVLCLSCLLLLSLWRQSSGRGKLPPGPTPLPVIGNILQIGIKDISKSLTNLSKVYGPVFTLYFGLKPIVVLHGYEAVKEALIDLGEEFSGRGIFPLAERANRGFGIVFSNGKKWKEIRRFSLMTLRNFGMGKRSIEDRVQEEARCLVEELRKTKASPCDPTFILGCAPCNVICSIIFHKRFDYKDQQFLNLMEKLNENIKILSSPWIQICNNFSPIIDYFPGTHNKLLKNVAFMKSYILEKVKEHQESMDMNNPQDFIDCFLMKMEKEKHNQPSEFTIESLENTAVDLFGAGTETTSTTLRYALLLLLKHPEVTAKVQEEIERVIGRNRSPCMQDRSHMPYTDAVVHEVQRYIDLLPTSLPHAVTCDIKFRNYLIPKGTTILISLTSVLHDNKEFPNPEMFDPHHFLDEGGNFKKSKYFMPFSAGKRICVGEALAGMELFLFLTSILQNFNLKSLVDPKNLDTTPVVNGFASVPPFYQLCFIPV
As to `Cc1cc(=O)n2nc(N3CCCC3C(=O)NCCCN3CC(C)CC(C)C3)sc2n1` (stereo not given), the inhibition is 1.8%.

Regarding `CCOc1ccc(C(=O)NC(C(=O)NCc2ccccn2)C(C)C)cc1` (stereo not given), the inhibition was 6.7%. With `O=c1nc2s/c(=C\c3ccco3)c(=O)n2nc1Cc1ccccc1`, the inhibition is -5.6%. Turning to `Nn1cnnc1N/N=C/c1cc([N+](=O)[O-])c(Cl)cc1Cl`, the inhibition is 16.5%. For `CCOC(=O)c1c(C)nc(-c2ccccc2)nc1NC(=O)C(C)C`, the inhibition is 23%. In the case of `Cc1cccc(N(CC(=O)N2CCOCC2)S(C)(=O)=O)c1`, the inhibition is 3.8%.

Turning to `Cn1c(=O)c2c(nc(OCc3cccnc3)n2Cc2ccccc2)n(C)c1=O`, the inhibition is 52.4% (active).

For `Cc1nc(CNS(=O)(=O)c2ccc(Oc3ccccc3)cc2)cs1`, the inhibition was 39.1%. The same measure for `COC(=O)C1=C(C)NC(=O)NC1/C=C/c1ccccc1` (stereo not given): -0.6%.

Take `CCN1C(=O)CS/C1=N\c1nccs1`: the inhibition is 17.8%. Take `Cc1cccc(N2C(=O)SC(N(CC(=O)O)c3cccc(C)c3)C2=O)c1` (stereo not given): the inhibition was 30.8%. With `Cc1ccc2c(c1)-c1c(ssc1=S)C(C)(C)N2C(=O)CN1C(=O)c2ccccc2C1=O`, the inhibition is 80.6% (active). For the compound `Cc1nn(-c2ccccn2)c2c1C(c1ccncc1)C1=C(CC(C)(C)CC1=O)N2` (stereo not given), the inhibition is 79.7% (active). With `N/C(=N\OC(=O)Nc1ccc(Cl)c(Cl)c1)c1ncc(C(F)(F)F)cc1Cl`, the inhibition is -6.7%. With `CC1CCc2c(sc3c2C2=NS(=O)(=O)CCN2C=N3)C1` (stereo not given), the inhibition is 6.8%. `CC(C)(C)C(=O)c1cnc(Nc2ccccc2)s1`: the inhibition is 33.1%. Next, `O=c1c2ccccc2nnn1CSc1nc2sc3c(c2c(=O)n1CC1CCCO1)CCC3` (stereo not given): 84.8% (active); `O=C(Cc1ccc2c(c1)CCCC2)Nc1ccccc1Cl`: 13.7%.

As for `CCCC(=O)N1c2ccc(-c3csc(N)n3)cc2CC1C` (stereo not given), the inhibition was 34.6%. In the case of `CCCCOc1ccc(C(=O)NCc2ccco2)cc1`, the inhibition is 15.5%.

As for `Cn1c(CO)cnc1SCc1ccccc1`, the inhibition was 3.4%. Next, `N#CCCn1cnc2ccccc21`: -0.8%. In the case of `CCCNC(=O)C1CC(=O)N(c2ccc(OCC(=O)Nc3cccc(C)c3C)cc2)C1` (stereo not given), the inhibition is 22.1%. With `O=C(Cc1ccc(S(=O)(=O)N2CCOCC2)s1)NCCC(c1ccccc1)c1ccccc1`, the inhibition was 71.6% (active). Next, `O=C1c2ccccc2C(O)N1Cc1ccccc1Cl` (stereo not given): -6.9%; `Cn1nc(-c2ccccc2)c(-c2nc(-c3ccc(Cl)cc3)no2)c1Cl`: 0.9%. Turning to `NC(CSC12CC3CC(CC(C3)C1)C2)C(=O)O` (stereo not given), the inhibition is 9.2%. For the compound `CC1CCCCN1CC(=O)NCc1ccc2c(c1)OCO2` (stereo not given), the inhibition was -6.6%. For `COc1ccccc1-c1nc(C#N)c(N2CCC(C(N)=O)CC2)o1`, the inhibition is -9.8%. Regarding `CC1CC(c2ccccc2)n2nc(NC(=O)c3cccs3)nc2N1` (stereo not given), the inhibition was 0.9%. Consider `Cc1cc2nc(-c3ccc(NC(=O)c4cccnc4)cc3)oc2cc1C`, for which the inhibition is 7.6%.

In the case of `O=C1CCC(C(=O)Nc2ccc(OC(F)F)cc2)N1` (stereo not given), the inhibition was 1.2%. As to `COc1ccc(OC)c(C(=O)c2ccc(C(=O)O)cc2)c1`, the inhibition was 9.5%. For `CN(C)c1cc(N)c2ccccc2n1` (tested in a mixture with another compound), the inhibition is -21.6%. Next, `COC(=O)c1ccc(N(CC(=O)NC2CCCC2)C(=O)CNC(=O)c2ccco2)cc1`: 28.7%.

On to `O=C(NCc1ccccn1)Nc1ccc(F)cc1`, for which the inhibition is 2.9%. For the compound `CC(C)C(=O)N1CCN(c2nc(-c3ccccc3)c3c(c2C#N)CC(C)(C)OC3)CC1`, the inhibition was 97.1% (active).

As for `CCOC(=O)Cn1c(=O)oc2cc(S(=O)(=O)N(C)Cc3ccco3)ccc21`, the inhibition was 28.8%. Next, `CC1CCc2c(sc3nc4n(c(=O)c23)CCS4)C1` (stereo not given): 28.1%; `O=c1c2cc3c(=O)n(CC4CCCO4)c(=O)c3cc2c(=O)n1CC1CCCO1` (stereo not given): 3.8%. In the case of `O=C(C(NS(=O)(=O)c1cccc2nsnc12)c1ccccc1)N1CCN(c2ccccc2)CC1` (stereo not given), the inhibition was 97.4% (active). On to `Cn1c2c(c(=O)n(C)c1=O)C(c1cccc([N+](=O)[O-])c1)Nc1ccccc1O2` (stereo not given), for which the inhibition is 50.4% (active). With `Cc1c(C(=O)Nc2ccccc2Cl)oc2ccc(S(=O)(=O)N3CCC4(CC3)OCCO4)cc12`, the inhibition is 31.2%. The same measure for `Cc1cccn2c(=O)c(/C=C3\SC(=S)N(CC(C)C)C3=O)c(NCCCOC(C)C)nc12`: 27%; for `Cc1cc(Oc2ccccc2)nc(N2CCOCC2)n1`: 26.5%; for `CC1CN(C(=O)CN2C(=O)NC(C)(c3ccccc3)C2=O)CC(C)O1` (stereo not given): -27.2%. Take `Cc1csc(=NC(=O)c2ccccc2)n1CCO`: the inhibition is 32.3%. With `CC1(C)CC(=O)C=C(NCCN2CCNCC2)C1`, the inhibition was -8.1%.

With `COc1ccc(CCNC(=O)CSc2nc(C)nc3c2oc2ccccc23)cc1OC`, the inhibition is 58% (active). The same measure for `COC(=O)CSC1=C(C#N)C(c2ccccc2OC)C(C(=O)OC)C(=O)N1` (stereo not given): 24%. The same measure for `C=CCN(c1ccc(C(N)=O)cc1)S(C)(=O)=O`: -10.7%. For the compound `Cc1cc(C)cc(N(CC(=O)NCC2CCCO2)S(=O)(=O)c2c(C)noc2C)c1` (stereo not given), the inhibition was 64.1% (active). Consider `CCc1c(C)sc(NC(=O)c2ccc(Br)o2)c1C(=O)OC`, for which the inhibition is -40.5%.

Consider `Cc1ccc(S(=O)(=O)C(C#N)c2nc3ccccc3nc2N2CCCC2)cc1C` (stereo not given), for which the inhibition was 93.4% (active). In the case of `COc1ccc(OC)c(-n2cc3c(=O)n(C)c(=O)n(C)c3c2)c1`, the inhibition was 78.8% (active).

On to `CCOc1ccc(NC(=O)CCS(=O)(=O)c2ccc3c(c2)CCCN3C(=O)CC)cc1`, for which the inhibition is -0.4%. Turning to `Cc1ccc(OCC(=O)Nn2cnc3ccccc32)cc1`, the inhibition was 6.6%. Next, `Cc1cc(C)c(S(=O)(=O)NCCCN2CCOCC2)cc1Br`: -101%; `COC(=O)COc1ccc2oc(=O)cc(C)c2c1`: -9.3%; `Cc1cc2c(c(=O)n1C)C(C(C)C)C(C#N)=C(N)O2` (stereo not given): 9.3%.
